Bioassay records: PubChem, National Center for Advancing Translational Sciences (NCATS)
Marburg entry inh – qHTS for inhibitors of binding or entry into cells for Marburg Virus. Potency, µM (highest dose often 37.8 µM), most hits filed as inhibitors. Marburg virus pseudotyped entry inhibition, cell reporter. AID 540276, 2011. hit rate 1.8% among 300,000; calls by dose curve; tested in HEK293 cells
VACV Venus inh – qHTS for Stage-Specific Inhibitors of Vaccinia Orthopoxvirus: Venus Reporter Primary qHTS; Vaccinia virus Venus reporter expression, fluorescence; Potency, µM (titrated, usually from 36.5 µM), hits mostly inhibitors; hit rate 0.46% among 330,000; calls by dose curve; tested in A549 cells; further: nearly all actives have a fitted effect of over 30% in size
Lassa entry inh – qHTS for Inhibitors of binding or entry into cells for Lassa Virus; Lassa virus pseudotype entry inhibition, cell reporter; Potency, µM (titrated, usually from 37.9 µM), usual class: inhibitors; hit rate 1.2% among 300,000; AID 540256, 2011; calls by dose curve; tested in HEK293 cells; further: nearly all actives have a fitted effect of over 50% in size
Vaccinia mCherry – qHTS for Stage-Specific Inhibitors of Vaccinia Orthopoxvirus: mCherry Reporter Primary qHTS; hit rate 0.63% among 310,000; Potency, µM (highest dose often 36.5 µM), most hits filed as inhibitors; Vaccinia virus mCherry reporter infection, fluorescence; calls by dose curve; tested in A549 cells; further: nearly all actives have a fitted effect of over 35% in size
HCMV inh – qHTS Assay for inhibitors of the human cytomegalovirus (HCMV); HFF cells, HCMV-luciferase reporter, 72 h; hits give low values; activity change, negative = inhibition, % at 57.5 µM; hit rate 4.5% among 410,000; in the data active means activity change below about -60%; inconclusive means no clear call, values can overlap the other calls; inactive means above about -39%
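After 16 h attachment at 37C, HFF cells received test compound and HCMV-luciferase (1 PFU/cell); reporter luminescence read 72 h later, data normalized against buffer-only and known inhibitor Salinomycin.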
FMDV inh – High Throughput Screening for Foot and Mouth Disease Virus Antivirals. FMDV antiviral cell-based qHTS. Potency, µM (series often up to 57.9 µM), most hits filed as inhibitors. hit rate 1.2% among 410,000. AID 1159524, 2015; calls by dose curve; tested in HEK293T cells; further: read-out not given here; nearly all actives have a fitted effect of over 45% in size
Hits are given with their value; – = inactive; ? = inconclusive; · = no result given; [ ] = dose if it differs, or a comment. A selection: hits, their analogues and other compounds. The true share with any hit is near 6.5%.

SMILES | Marburg entry inh | VACV Venus inh | Lassa entry inh | Vaccinia mCherry | HCMV inh | FMDV inh
OCC1OC(n2cnc3c(=S)nc[nH]c32)CC1O (centres undefined) | – | – | – | – | – | –
Cc1cccc(C)c1OCC(=O)N/N=C/c1ccc2c(c1)OCO2 | – | ? | ? | · | – | –
C[C@H]1CN([C@@H](C)CO)C(=O)CCCn2nncc2CO[C@@H]1CN(C)Cc1ccc2cccnc2c1 | · | · | · | · | – | ·
Cc1ccc(OCC(=O)N2CCc3ccccc3C2)cc1 | · | · | · | · | – | –
COCCn1c(C)cc(C(=O)CSc2ccc3ccccc3n2)c1C | – | – | – | · | – | –
COc1ccccc1-c1cc(C(F)(F)F)nc(S(C)(=O)=O)n1 | ? | · | ? | · | -104.3 | 31.6µM
Cc1cc(C)c(S(=O)(=O)N[C@H]2CC[C@@]34CCCN3C(=O)CCC[C@H]4[C@H]2C)c(C)c1 | · | · | · | · | – | ·
Cc1ccc(NC(=O)c2cc3ccccc3o2)nc1 | ? | – | 5µM | – | – | ?
COc1ccc(Nc2nc(N3CCN(S(=O)(=O)N(C)C)CC3)nc3ccccc23)cc1 | · | · | · | · | -85 | –
Cc1ccc2onc(CC(=O)Nc3ccc(C(C)C)cc3)c2c1 | · | – | – | – | – | –
CCC12CN3CC(C)(CN(C1)C3c1c[nH]c3ccccc13)C2=O (centres undefined) | – | – | – | – | – | –
CCOc1ccc(CCNC(=O)c2cc3c(-c4cccc(OC)c4)nn(C)c3s2)cc1OCC | ? | ? | ? | ? | -63 | ?
Cc1[nH]nc2c1-c1nc3ccccc3nc1C(C)(C)C2 | ? | · | ? | · | -74.3 | ?
COc1cc(Cl)c(C)cc1NC(=O)CCc1nc2cccnc2n1-c1ccccc1 | – | – | – | – | – | –
Cc1cccc(Cl)c1NC(=O)N1CCN(c2ccnc3cc(Cl)ccc23)CC1 | · | · | · | · | -65 | ?
CCCn1cc(S(=O)(=O)c2cc(C)ccc2C)c(=O)c2cc(F)c(N3CCN(CC)CC3)cc21 | · | – | – | – | ? | –
CC(C)(C)OC(=O)/C=C/[C@H]1Cc2ccccc2N1 | · | · | · | · | – | ·
COc1cccc(/C=C/C(=O)c2ccc[nH]2)c1 | – | ? | ? | ? | -87 | –
O=c1[nH]c(-c2ccccc2)cn1C1CCN(Cc2ccc(-c3nc4ccc(Br)cc4nc3-c3ccccc3)cc2)CC1 | · | · | · | · | – | ·
COc1cc(C(=O)OCCCN2CCCN(CCCOC(=O)c3cc(OC)c(OC)c(OC)c3)CC2)cc(OC)c1OC | 5.2µM | – | ? | – | – | –
CCCC(=O)NC(c1ccccc1OC)c1ccc2cccnc2c1O (centres undefined) | ? | ? | ? | 10µM | · | –
CCOC(=O)c1c(-c2ccccc2)oc2ccc(O)cc12 | · | · | · | · | – | –
O=C(Nc1nc(-c2cccs2)cs1)c1ccc(S(=O)(=O)N2CCCCC2)cc1 | – | ? | · | ? | -67 | 16µM
CCOc1cc(/C=N/NC(=O)c2ccc(CN3CCOCC3)cc2)ccc1OCc1ccccc1 | ? | – | ? | – | -73 | 22µM
Cc1ccccc1OCC(=O)Nc1ccc(N2CCN(C(=O)c3ccco3)CC2)cc1 | ? | ? | ? | ? | -73 | 28µM
SMILES | Marburg entry inh | VACV Venus inh | Lassa entry inh | Vaccinia mCherry | HCMV inh | FMDV inh
Cc1ccccc1Cn1c(CN2CCc3ccccc3C2)nc2c1c(=O)n(C)c(=O)n2C | ? | – | ? | – | – | ·
O=C(NCCCN1CCOCC1)c1ccc(-n2nc(C(F)(F)F)cc2-c2cccs2)cc1 | ? | ? | – | ? | -67 | ?
CCn1cc(S(=O)(=O)NC2CCCCC2)cn1 | – | – | ? | – | -60 | –
COc1ccc(C2c3ccc4ccccc4c3Oc3ncn(CCCO)c(=N)c32)cc1 (centres undefined) | ? | ? | 11.2µM | – | – | –
COC(=O)Cn1c(=O)c2cccn2c2ccc(F)cc21 | – | – | – | – | – | –
FC(F)(F)c1nc(NCc2cccnc2)c2ccccc2n1 | – | – | – | – | -62 | –
Cc1ccc(C(=O)NC(NC(=O)c2ccc(C)cc2)c2cccc([N+](=O)[O-])c2)cc1 | – | – | – | – | -60 | –
Cc1cccc(N2CCN(C(=O)CCCSc3nc4ccccc4[nH]3)CC2)c1C | ? | – | – | – | ? | 35.5µM
O=C(Nc1ccc(Cl)cn1)C1CCN(S(=O)(=O)c2cccs2)CC1 | · | · | · | · | -72 | ?
COc1ccc(S[C@]2(c3nc(C)no3)CC(=O)N(c3ccccc3)[C@@H]2c2ccc(OC)cc2)cc1 | · | · | · | · | – | ·
O=C1[C@H]2[C@H]3[C@H](O)[C@H](O)C/C(=N/OC[C@@H](O)COCc4ccco4)[C@H]3CC[C@@H]2C(=O)N1Cc1ccccc1 | – | · | · | · | · | ·
CCOc1ccc(/C=N/OCC(=O)Nc2ccc(OCc3ccccc3)cc2)cc1OC | ? | – | – | – | – | –
CCCCNc1ccc(/C=C2\C=Cc3ccccc32)cc1 | · | – | · | – | · | ·
CCN(CC)CC1CN(N=Cc2ccc([N+](=O)[O-])o2)C(=O)O1 (centres undefined) | – | 15.8µM | – | ? | – | –
CCCCOC(=O)/C=C/c1ccc(OC(=O)OC)c(OC(=O)OC)c1 | 11.2µM | – | ? | – | – | –
CN=C(NC#N)NCCSCC1N=CN=C1C (centres undefined) | – | · | · | · | · | ·
COc1cccc2c1[C@H](C=Cc1ccccc1)[C@@H]([C@H](O)COC(C)=O)OC2 | – | · | · | · | · | ·
Cc1nn(C)cc1CN(C)Cc1ccc(OCC(O)CN2CCCCC2)cc1 (centres undefined) | · | – | · | – | – | –
Clc1ccc(CN2CCCCCCC2)cc1Cl | – | – | – | – | – | –
Cc1cc(C)n(-c2ccc(C(=O)Nc3ccc(S(=O)(=O)N(C)C)cc3)cc2)n1 | ? | – | ? | – | -97 | ?
CC(C)c1ccccc1NC(=S)NC(C)c1ccccc1 (centres undefined) | ? | – | – | ? | -87 | –
CCN1C(=O)[C@H]2[C@H]3[C@H](O)[C@H](O)CC(=O)[C@@H]3CC[C@H]2C1=O | · | – | · | – | · | ·
CC1=[N+](C)c2c(ccc3cccnc23)C1(C)C | ? | – | 5.62µM | – | -107.8 | ?
COC(=O)C1CCN(Cc2ccc3c(c2)CN(C(=O)c2cc(C)on2)CCO3)CC1 | · | – | · | – | · | –
COc1ccccc1Cn1c(=S)[nH]c2ccc(Br)cc2c1=O | – | – | – | – | -86 | –
COc1ccc(CNC(=O)c2cnn(-c3ccccc3)c2-n2cccc2)cc1OC | – | – | · | – | – | ?
